Measurements published in PubChem BioAssay AID1159580 (chemical genetic matrix, 2015).
The whole screen tested about 5,500 compounds, of which about 2,000 (36%) were called active. Inconclusive results (about 18%) are left out. No stated cut-off is given here; in the data, active means normalized growth mostly below about 0.91 (no sharp cut-off); inconclusive means no clear call, values can overlap the other calls; inactive means mostly above about 0.92. The list shows a part of the results.

Experiment: chemical genetic growth profiling, strain panel (AID 1159580);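 further: tested at 20 µM; growth read once vehicle control cultures reached saturation at 30 °C; 1 = growth at the plate median or of vehicle wells; lower values mean less growth of the strain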
Details: growth OD
[1] = S. cerevisiae deletion strains, locus YAL013W, strain DEP1, active compounds read low
[2] = S. cerevisiae deletion strains, locus YAL040C, strain CLN3, active compounds read low
[3] = S. cerevisiae deletion strains, locus YCL061C, strain MRC1 (second series), active compounds read low
[4] = S. cerevisiae deletion strains, locus YDR150W, strain NUM1, active compounds read low
[5] = S. cerevisiae deletion strains, locus YDR363W, strain ESC2, active compounds read low
[6] = S. cerevisiae deletion strains, locus YER002W, strain NOP16, active compounds read low
[7] = S. cerevisiae deletion strains, locus YGR078C, strain PAC10, active compounds read low
[8] = S. cerevisiae deletion strains, locus YGR229C, strain SMI1, active compounds read low
[9] = S. cerevisiae deletion strains, locus YJR075W, strain HOC1, active compounds read low
[10] = S. cerevisiae deletion strains, locus YMR263W, strain SAP30, active compounds read low
[11] = S. cerevisiae deletion strains, locus YMR307W, strain GAS1, active compounds read low
[12] = S. cerevisiae deletion strains, locus YNL128W, strain TEP1, active compounds read low
[13] = S. cerevisiae deletion strains, locus YNL175C, strain NOP13, active compounds read low
[14] = S. cerevisiae deletion strains, locus YNL197C, strain WHI3, active compounds read low
[15] = S. cerevisiae deletion strains, locus YNL224C, strain SQS1, active compounds read low
[16] = S. cerevisiae deletion strains, locus YOR083W, strain WHI5 (second series), active compounds read low
[17] = S. cerevisiae deletion strains, locus YPL055C, strain LGE1, active compounds read low
[18] = S. cerevisiae deletion strains, locus YPL241C, strain CIN2, active compounds read low
[19] = S. cerevisiae deletion strains, locus YCL061C, strain MRC1, active compounds read low
[20] = S. cerevisiae deletion strains, locus YHR030C, strain SLT2, active compounds read low
[21] = S. cerevisiae deletion strains, locus YNL322C, strain KRE1, active compounds read low

Measured: normalized growth

Oc1cc2c(cc1O)[C@H]1c3ccccc3CN[C@@H]1CC2
active: [1] 0.9 | [3] 0.845 | [4] 0.848 | [8] 0.685 | [9] 0.843 | [11] 0.871 | [17] 0.864 | [18] 0.925
inactive: [2] 1.01 | [5] 0.985 | [6] 1.03 | [7] 1 | [10] 1 | [12] 1.01 | [13] 1.03 | [14] 1.02 | [15] 1.02 | [16] 1.01

Oc1cc2c(cc1O)C(c1ccccc1)CNCC2 (configuration not stated)
inactive: [1] 0.977 | S. cerevisiae deletion strains, locus YAL021C, strain ccr4, active compounds read low 0.972 | S. cerevisiae deletion strains, locus YAL026C, strain drs2, active compounds read low 0.988 | S. cerevisiae deletion strains, locus YAL030W, strain snc1, active compounds read low 1.01 | [2] 1.03 | S. cerevisiae deletion strains, locus YBL061C, strain skt5, active compounds read low 0.996 | S. cerevisiae deletion strains, locus YBR009C, strain hhf1, active compounds read low 1.05 | S. cerevisiae deletion strains, locus YBR023C, strain chs3, active compounds read low 0.998 | S. cerevisiae deletion strains, locus YBR171W, strain sec66, active compounds read low 0.912 | S. cerevisiae deletion strains, locus YBR231C, strain swc5, active compounds read low 1.01 | S. cerevisiae deletion strains, locus YBR279W, strain paf1, active compounds read low 0.988 | S. cerevisiae deletion strains, locus YCL011C, strain gbp2, active compounds read low 0.984 | S. cerevisiae deletion strains, locus YCL016C, strain dcc1, active compounds read low 1 | [3] 0.982 | [19] 0.992 | S. cerevisiae deletion strains, locus YCL069W, strain vba3, active compounds read low 1 | S. cerevisiae deletion strains, locus YCR088W, strain abp1, active compounds read low 0.999 | S. cerevisiae deletion strains, locus YDL005C, strain med2, active compounds read low 1 | S. cerevisiae deletion strains, locus YDL040C, strain nat1, active compounds read low 1.01 | S. cerevisiae deletion strains, locus YDR001C, strain nth1, active compounds read low 0.994 | S. cerevisiae deletion strains, locus YDR069C, strain doa4, active compounds read low 0.974 | S. cerevisiae deletion strains, locus YDR137W, strain rgp1, active compounds read low 0.967 | [4] 0.963 | S. cerevisiae deletion strains, locus YDR159W, strain sac3, active compounds read low 1.01 | S. cerevisiae deletion strains, locus YDR195W, strain ref2 1.07 | S. cerevisiae deletion strains, locus YDR297W, strain sur2, active compounds read low 0.996 | S. cerevisiae deletion strains, locus YDR334W, strain swr1, active compounds read low 0.963 | S. cerevisiae deletion strains, locus YDR335W, strain msn5, active compounds read low 0.979 | [5] 0.983 | S. cerevisiae deletion strains, locus YDR392W, strain spt3, active compounds read low 0.845 | S. cerevisiae deletion strains, locus YEL003W, strain gim4, active compounds read low 0.976 | S. cerevisiae deletion strains, locus YEL037C, strain rad23, active compounds read low 1 | S. cerevisiae deletion strains, locus YEL061C, strain CIN8 (second series), active compounds read low 0.99 | [6] 1 | S. cerevisiae deletion strains, locus YER015W, strain faa2, active compounds read low 1.02 | S. cerevisiae deletion strains, locus YER016W, strain bim1, active compounds read low 1.01 | S. cerevisiae deletion strains, locus YER111C, strain swi4, active compounds read low 0.993 | S. cerevisiae deletion strains, locus YER155C, strain BEM2 (second series), active compounds read low 1.01 | S. cerevisiae deletion strains, locus YFR010W, strain ubp6, active compounds read low 0.95 | S. cerevisiae deletion strains, locus YGL167C, strain pmr1, active compounds read low 0.994 | S. cerevisiae deletion strains, locus YGL173C, strain kem1, active compounds read low 1 | S. cerevisiae deletion strains, locus YGL227W, strain vid30, active compounds read low 1.01 | S. cerevisiae deletion strains, locus YGL240W, strain doc1, active compounds read low 1.05 | S. cerevisiae deletion strains, locus YGL253W, strain hxk2, active compounds read low 0.991 | [8] 0.958 | S. cerevisiae deletion strains, locus YHR013C, strain ard1, active compounds read low 0.96 | S. cerevisiae deletion strains, locus YHR027C, strain rpn1, active compounds read low 0.989 | [20] 0.986 | S. cerevisiae deletion strains, locus YHR079C, strain IRE1, active compounds read low 0.989 | S. cerevisiae deletion strains, locus YHR142W, strain chs7, active compounds read low 0.916 | S. cerevisiae deletion strains, locus YJL092W, strain hpr5, active compounds read low 0.974 | S. cerevisiae deletion strains, locus YJL095W, strain BCK1 (second series), active compounds read low 1.01 | S. cerevisiae deletion strains, locus YJL095W, strain BCK1, active compounds read low 0.98 | S. cerevisiae deletion strains, locus YJL115W, strain asf1, active compounds read low 0.991 | S. cerevisiae deletion strains, locus YJL129C, strain trk1, active compounds read low 0.921 | S. cerevisiae deletion strains, locus YJL154C, strain vps35, active compounds read low 1 | S. cerevisiae deletion strains, locus YJL164C, strain tpk1, active compounds read low 0.967 | S. cerevisiae deletion strains, locus YJL166W, strain qcr8, active compounds read low 0.995 | S. cerevisiae deletion strains, locus YJL187C, strain SWE1, active compounds read low 1 | S. cerevisiae deletion strains, locus YJR066W, strain TOR1, active compounds read low 0.943 | S. cerevisiae deletion strains, locus YKL160W, strain elf1, active compounds read low 0.942 | S. cerevisiae deletion strains, locus YKR026C, strain gcn3, active compounds read low 0.995 | S. cerevisiae deletion strains, locus YKR091W, strain srl3, active compounds read low 1 | S. cerevisiae deletion strains, locus YLL001W, strain dnm1, active compounds read low 0.989 | S. cerevisiae deletion strains, locus YLL026W, active compounds read low 1 | S. cerevisiae deletion strains, locus YLL041C, strain sdh2, active compounds read low 0.989 | S. cerevisiae deletion strains, locus YLR027C, strain aat2, active compounds read low 0.977 | S. cerevisiae deletion strains, locus YLR113W, strain HOG1, active compounds read low 0.979 | S. cerevisiae deletion strains, locus YLR221C, strain rsa3, active compounds read low 0.948 | S. cerevisiae deletion strains, locus YLR258W, strain gsy2, active compounds read low 1.02 | S. cerevisiae deletion strains, locus YLR262C, strain YPT6 (second series), active compounds read low 0.919 | S. cerevisiae deletion strains, locus YLR320W, strain mms22, active compounds read low 0.966 | S. cerevisiae deletion strains, locus YLR342W, strain FKS1, active compounds read low 0.994 | S. cerevisiae deletion strains, locus YLR357W, strain rsc2, active compounds read low 1.04 | S. cerevisiae deletion strains, locus YLR370C, strain arc18, active compounds read low 0.991 | S. cerevisiae deletion strains, locus YLR384C, strain iki3, active compounds read low 1.01 | S. cerevisiae deletion strains, locus YML120C, strain ndi1, active compounds read low 0.94 | S. cerevisiae deletion strains, locus YMR058W, strain fet3, active compounds read low 0.945 | S. cerevisiae deletion strains, locus YMR125W, strain sto1, active compounds read low 1.02 | S. cerevisiae deletion strains, locus YMR129W, active compounds read low 0.984 | S. cerevisiae deletion strains, locus YMR205C, strain PFK2, active compounds read low 1.06 | S. cerevisiae deletion strains, locus YMR231W, strain pep5, active compounds read low 1.02 | [11] 0.992 | S. cerevisiae deletion strains, locus YNL071W, strain lat1, active compounds read low 0.964 | [12] 0.981 | [13] 1.04 | S. cerevisiae deletion strains, locus YNL183C, strain NPR1, active compounds read low 0.952 | [14] 1.03 | S. cerevisiae deletion strains, locus YNL209W, strain ssb2, active compounds read low 0.997 | [15] 0.993 | S. cerevisiae deletion strains, locus YNL248C, strain rpa49, active compounds read low 0.93 | S. cerevisiae deletion strains, locus YNL322C, strain KRE1 (second series), active compounds read low 0.989 | S. cerevisiae deletion strains, locus YNR049C, strain mso1, active compounds read low 1 | S. cerevisiae deletion strains, locus YOR001W, strain rrp6, active compounds read low 0.918 | S. cerevisiae deletion strains, locus YOR070C, strain gyp1, active compounds read low 0.992 | S. cerevisiae deletion strains, locus YOR080W, strain dia2, active compounds read low 1 | [16] 1.02 | S. cerevisiae deletion strains, locus YOR083W, strain WHI5, active compounds read low 0.922 | S. cerevisiae deletion strains, locus YOR106W, strain vam3, active compounds read low 0.919 | S. cerevisiae deletion strains, locus YOR231W, strain MKK1, active compounds read low 0.941 | S. cerevisiae deletion strains, locus YOR265W, strain rbl2, active compounds read low 0.997 | S. cerevisiae deletion strains, locus YOR270C, strain vph1, active compounds read low 0.967 | S. cerevisiae deletion strains, locus YOR290C, strain snf2, active compounds read low 0.92 | S. cerevisiae deletion strains, locus YPL051W, strain arl3, active compounds read low 0.938 | [17] 0.948 | S. cerevisiae deletion strains, locus YPL078C, strain atp4, active compounds read low 0.945 | S. cerevisiae deletion strains, locus YPL106C, strain sse1, active compounds read low 0.972 | S. cerevisiae deletion strains, locus YPL240C, strain hsp82, active compounds read low 0.983 | [18] 0.997 | S. cerevisiae deletion strains, locus YPL256C, strain CLN2, active compounds read low 0.984

NC1CCc2cc(O)c(O)cc2C1 (configuration not stated)
inactive: [1] 0.978 | [2] 1.01 | [3] 1.01 | [4] 1.01 | [5] 0.979 | [6] 1.02 | [7] 1.04 | [9] 0.985 | [10] 0.997 | [12] 1.01 | [13] 1.02 | [14] 1.01 | [15] 1.01 | [16] 1.08 | [17] 0.976

Cn1nccc1NS(=O)(=O)c1ccc(C(C)(C)C)cc1
inactive: [1] 0.982 | S. cerevisiae deletion strains, locus YBR229C, strain ROT2, active compounds read low 0.97 | [19] 0.982 | S. cerevisiae deletion strains, locus YDL101C, strain DUN1, active compounds read low 0.983 | [4] 0.992 | S. cerevisiae deletion strains, locus YEL061C, strain CIN8, active compounds read low 0.984 | [7] 0.985 | [8] 0.981 | [20] 0.948 | S. cerevisiae deletion strains, locus YHR087W, strain rtc3, active compounds read low 0.973 | S. cerevisiae deletion strains, locus YJR043C, strain POL32, active compounds read low 0.978 | [9] 0.987 | S. cerevisiae deletion strains, locus YKL190W, strain CNB1, active compounds read low 0.96 | S. cerevisiae deletion strains, locus YLR039C, strain RIC1, active compounds read low 0.92 | S. cerevisiae deletion strains, locus YLR058C, strain SHM2 (second series), active compounds read low 0.975 | S. cerevisiae deletion strains, locus YLR085C, strain ARP6, active compounds read low 1.08 | S. cerevisiae deletion strains, locus YLR262C, strain YPT6, active compounds read low 0.82 | S. cerevisiae deletion strains, locus YML094W, strain GIM5, active compounds read low 1.03 | S. cerevisiae deletion strains, locus YMR219W, strain ESC1, active compounds read low 0.985 | [10] 0.979 | [12] 0.968 | S. cerevisiae deletion strains, locus YNL153C, strain GIM3, active compounds read low 0.989 | S. cerevisiae deletion strains, locus YNL298W, strain CLA4 (second series), active compounds read low 0.948 | [21] 0.98 | S. cerevisiae deletion strains, locus YNR030W, strain Alg12, active compounds read low 1 | [17] 1.03 | [18] 1.01 | S. cerevisiae deletion strains, locus YPR135W, strain CTF4, active compounds read low 0.929 | S. cerevisiae strains, strain wild type, active compounds read low 0.959

CC(C)(C)c1ccc(S(=O)(=O)/C=C/C#N)cc1
active: [1] 0.234 | [2] 0.0822 | [6] 0.139 | [7] 0.0608 | [12] 0.0795 | [13] 0.227 | [14] 0.0935 | [15] 0.255 | [16] 0.0681
inactive: [21] 1.01
